ATXN2 expr inh: ATXN2 expression inhibition | HEK-293 ATXN2-luciferase reporter, luminescence, 24 h | Potency, µM (series often up to 57 µM), for the others: top-dose activity change, negative = inhibition, most hits filed as inhibitors | 0.72% of 360,000 active; note: potency is the fitted concentration of half-maximal effect; % is set by controls: 0 for no effect and ±100 for the full control effect; nearly all actives have a fitted effect of over 55% in size
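qHTS (up to 57 uM final) was run with 24 h compound exposure of reporter cells at 37 °C. Each well was multiplexed: SteadyGlo luminescence measured ATXN2-luciferase expression after a fluorogenic Gly-Phe-AFC viability readout (25 uM final).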
IL-1B inflam inh: blocks inflammasome-driven IL-1 beta release; THP-1 LPS/ATP IL-1B secretion, AlphaLISA, 16 h; stronger effect = lower value; activity change, % at 57.5 µM; 4.7% of 360,000 active; in the data active = activity change below about -50%; inconclusive = mostly about -30% to -49%; note: % is set by controls: 0 for no effect and ±100 for the full control effect
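Secreted IL-1B measured by AlphaLISA bead assay after 16 h compound exposure of THP-1 cells; compounds (final up to 57.5 uM) added 1 h before LPS (250 ng/mL) and ATP (1.25 mM) stimulation; lower signal means less secretion.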
TGFb inhibitor: inhibitors of TGF-b signaling; HepG2 CAGA-GFP TGF-b/SMAD3 reporter, GFP fluorescence, 18 h; TGF-beta stimulated, 500 pg/mL final; Potency, µM (doses to about 46.1 µM), inactives show at the top dose activity, negative = inhibition, most hits filed as inhibitors; 1.2% of 410,000 active; note: potency is the fitted concentration of half-maximal effect; % is set by controls: 0 for no effect and ±100 for the full control effect; nearly all actives have a fitted effect of over 65% in size
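Per well, imaged GFP fluorescence of HEPG2 CAGA-GFP cells gives the signal; cells get compound, then TGF-beta (500 pg/mL final), 18 h at 37 degrees C; %Activity versus -TGF-beta and +DMSO controls.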
HepG2 viability: counter-screen for TGF-b inhibitors: cytotoxicity in HepG2 cells. 0.76% of 410,000 active. Potency, µM (series often up to 46.1 µM), for the others: at the top dose activity change, negative = cytotoxicity, most hits filed as cytotoxic. AID 588856. HepG2 CAGA-GFP viability, ATP luminescence, 18 h; note: potency is the fitted concentration of half-maximal effect
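CellTiter-Glo luminescence gave cytotoxicity after 18 hours at 37 degrees C. The cells were HepG2 CAGA-GFP in 1% FBS DMEM, stimulated with 500 pg/mL TGF-beta after compound addition. %Activity was normalised to no-cell wells (complete cell-killing) and DMSO (no toxicity), and curves were fitted and classified.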
S2 tox: viability counter-screen for ATXN expression inhibitors; AID 651635; Potency, µM (series often up to 56.7 µM), most hits filed as cytotoxic; 0.49% of 400,000 active; S2 cells (HEK-293 line with an ATXN2-luciferase reporter) viability, CellTiter-Fluor protease fluorescence, 24 h; note: potency is the fitted concentration of half-maximal effect; nearly all actives have a fitted effect of over 40% in size
* = called active by the depositor; [ ] = remark or other dose. Only some compounds are listed: those with a hit (about 5.7% of all), similar ones and a draw of the others. Unless noted, calls come from the whole dose curve; as a rule, active = well fitted curve in the direction sought with a large enough effect; inconclusive = small, poorly fitted or top-dose-only effect, or another doubt; inactive = no such curve, though single readings can be large; an effect the other way counts as inactive or inconclusive.

`COc1ccc(N=c2cc(-c3ccc(OC)cc3)oc3ccccc23)cc1` gave ATXN2 expr inh inconclusive, TGFb inhibitor inconclusive, HepG2 viability -12% and S2 tox inconclusive.
Screening O=C(C[n+]1ccccc1Br)c1ccc2c(c1)CCCC2 returned TGFb inhibitor 5% and HepG2 viability 0%.
O=C(CCCl)Nc1nc2c(s1)CCc1ccccc1-2 was read as ATXN2 expr inh inconclusive, IL-1B inflam inh -98*, TGFb inhibitor inconclusive, HepG2 viability 10µM* and S2 tox inconclusive.
For Cc1ccc(-c2cn3nc(-c4ccccc4)c(-c4ccccc4)nc3n2)cc1 the results were ATXN2 expr inh 5%, IL-1B inflam inh -74*, TGFb inhibitor 23% and HepG2 viability -24%.
O=C(Nc1ccc(-n2cccn2)cc1)C1CCCCN1Cc1cccc2cccnc12 (stereo unspecified) was read as ATXN2 expr inh inconclusive, IL-1B inflam inh -50*, TGFb inhibitor inconclusive, HepG2 viability -19% and S2 tox inconclusive.
For Cc1cccc2sc(NC(=O)C3CCN(S(=O)(=O)c4cc([N+](=O)[O-])ccc4Cl)CC3)nc12 the results were ATXN2 expr inh -36%, IL-1B inflam inh -76*, TGFb inhibitor -20%, HepG2 viability -16% and S2 tox inactive.
Screening CCCn1cnc2c(SCc3ccc(Cl)cc3)nc(N)nc21 returned ATXN2 expr inh 8%, IL-1B inflam inh -63*, TGFb inhibitor -10%, HepG2 viability -8% and S2 tox inactive.
`O=C(Cn1ncc(Cl)c(Cl)c1=O)NC1CCCCC1` gave ATXN2 expr inh inconclusive, IL-1B inflam inh -100*, TGFb inhibitor -27% and HepG2 viability 12%.
`CCOc1ccc(NC(=O)Cn2ccn(-c3ccc(F)c(F)c3)c(=O)c2=O)cc1` gave TGFb inhibitor 8% and HepG2 viability -7%.
`COc1ccccc1N1CCN(C(=O)C2CCN(S(=O)(=O)c3ccc4c(c3)CC(C)N4C(=O)C3CC3)CC2)CC1` (stereo unspecified) gave ATXN2 expr inh -29%, IL-1B inflam inh -53*, TGFb inhibitor -19%, HepG2 viability -29% and S2 tox inactive.
Screening Cc1ccc(-c2csc(C(O)c3ccccc3)n2)cc1C (stereo unspecified) returned ATXN2 expr inh 37%, IL-1B inflam inh 7, TGFb inhibitor -5%, HepG2 viability -22% and S2 tox inactive.
`CCc1nc2ccc(C(=O)Nc3cccc(NS(C)(=O)=O)c3)cn2c1N(CC)Cc1cccc(Br)c1` gave ATXN2 expr inh 28µM*, IL-1B inflam inh -70*, TGFb inhibitor inconclusive, HepG2 viability -73% and S2 tox inconclusive.
Screening CN(C)CCNC(=O)c1cc2c(=O)n(C)c3ccccc3c2n1C returned ATXN2 expr inh -18%, IL-1B inflam inh -20, TGFb inhibitor -3%, HepG2 viability -20% and S2 tox inconclusive.
`CCc1ccc(-c2cc(C(=O)N/N=C/c3ccco3)[nH]n2)cc1` gave ATXN2 expr inh 4%, IL-1B inflam inh -10, TGFb inhibitor 34%, HepG2 viability -7% and S2 tox inactive.
For CN1/C(=C\C(=O)c2cccs2)C(C)(C)c2ccccc21 the results were ATXN2 expr inh 13%, IL-1B inflam inh 0, TGFb inhibitor -28%, HepG2 viability 1% and S2 tox inactive.
COc1ccc2c(c1)C/C(=C\c1ccc(N(C)C)cc1)C2=O was read as TGFb inhibitor 183% and HepG2 viability -25%.
S=C(NCCc1ccccc1)Nc1ccc(Cl)cc1 was read as ATXN2 expr inh 40%, IL-1B inflam inh 0, TGFb inhibitor inconclusive, HepG2 viability -45% and S2 tox inactive.
For CS(=O)(=O)c1ccc(C(=O)Nc2ccc(Cl)c(-c3ccccn3)c2)c(Cl)c1 the results were ATXN2 expr inh -5%.
